According to PubChem BioAssay (NCATS):
Results filed as inconclusive are left out. Entries that show only a call come without a potency. Active and inactive are the calls of the source. Unless noted, calls come from the whole dose curve; as a rule, active = well fitted curve in the direction sought with a large enough effect; inconclusive = small, poorly fitted or top-dose-only effect, or another doubt; inactive = no such curve, though single readings can be large; an effect the other way counts as inactive or inconclusive.

How the values were obtained:
[1] = qHTS assay for measurement of the activity of small molecule inhibitors on Zika virus induced Caspase-3 activity in human astrocytoma cells (AID 1224859)
Outline: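 SNB-19 astrocytoma cells, 250/well, pretreated 1 h with compounds, then Zika virus at 2 FFU/cell for 6 h at 37 C; Caspase-Glo 3/7 luminescence after 30 min; percent inhibition normalised to uninfected and infected controls.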

[2] = qHTS assay to identify small molecule inhibitors of chordoma cells - UCH-1 (AID 1259355); note: nearly all actives have a fitted effect of over 55% in size
Outline: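 Cells (800/well) were seeded and left overnight at 37 C, 5% CO2, then treated with drugs at 15 concentrations plus a combination mix of auranofin, camptothecin, doxorubicin, rubitecan and topotecan. Viability after 48hr was read by CellTiter-Glo luminescence.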

[3] = qHTS assay to identify small molecule inhibitors of chordoma cells - UCH-2 (AID 1259356)
[4] = P-glycoprotein substrates identified in KB-8-5-11 adenocarcinoma cell line, qHTS therapeutic library screen (AID 1346987); note: nearly all actives have a fitted effect of over 65% in size
Outline: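 KB-8-5-11, a colchicine-selected P-gp-overexpressing KB-3-1 subline, was grown without colchicine for the assay. Cells were seeded at 500 cells/well, dosed in concentration-response and incubated 72 h at 37 degree C, 5% CO2. Viability was read by CellTiter-Glo luminescence.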

[5] = Natriuretic polypeptide receptor (hNpr1) antagonism - Pilot counterscreen GloSensor control cell line (AID 1347045; calls by dose curve)
Outline: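 HEK293 cGMP GloSensor cells preloaded 2 h with 2% GloSensor reagent, then compound 30 min before baseline luminescence read. Stimulated with 50 uM sodium nitroprusside, 20 min at room temperature, then read again; counterscreen for Npr1 antagonism.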

[6] = target: Atrial natriuretic peptide receptor 1 (Homo sapiens) (UniProt P16066); experiment: Natriuretic polypeptide receptor (hNpr1) antagonism - Pilot screen (AID 1347049; calls by dose curve;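 note: agonist-evoked cGMP luminescence read 20 min after hNppA addition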)
Outline: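 HEK293 cells expressing hNpr1 and GloSensor cGMP luciferase, 1500/well, loaded with 2% GloSensor reagent 2 h, compound 30 min at room temperature; luminescence read before and 20 min after 0.1 nM hNppA stimulation.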

[7] = NS1 protein of Zika virus - qHTS assay to identify small molecule inhibitors in human HEK 293 cells (AID 1347053); note: nearly all actives have a fitted effect of over 55% in size
Outline: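 HEK 293 cells, seeded 20 h at 37 C, were pretreated with compound 1 h, then infected with ZIKV MR766 (MOI = 0.5) for 24 h. NS1 was read by TR-FRET with two anti-NS1 antibodies, normalized to uninfected and infected wells.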

[8] = qHTS profiling for inhibitors of Plasmodium falciparum (3D7) proliferation (AID 743322; call rule not given here;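 note: infected erythrocytes exposed to compound for 72 h before lysis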); conditions: P. falciparum 3D7 proliferation; at 28.7 µM (top of the series) unless noted
Outline: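 Erythrocytes infected with P. falciparum (0.3% parasitemia, 2.5% hematocrit) incubated with compounds 72 h at 37 C, 5% CO2. Lysis with saponin/Triton buffer containing SYBR Green I, overnight at room temperature in the dark; DNA fluorescence (485/535 nm) normalised to 0.29 uM artemisinin and DMSO.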

[9] = qHTS profiling for inhibitors of Plasmodium falciparum (DD2) proliferation (AID 743323; call rule not given here); conditions: lower = more inhibition; at 28.7 µM (top of the series) unless noted
Outline: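 SYBR Green fluorescence (ex 485, em 535 nm) of lysed cultures gives parasite DNA content; wells normalized to artemisinin (0.29 uM) and DMSO controls. Infected red cells: 0.3% parasitemia, 2.5% hematocrit, 72 h, 37 C.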

[10] = qHTS profiling for inhibitors of Plasmodium falciparum (HB3) proliferation (AID 743324); conditions: Plasmodium falciparum HB3 blood-stage proliferation; at 28.7 µM (top of the series)
Outline: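 P. falciparum HB3 grown in erythrocytes (0.3% parasitemia, 2.5% hematocrit final) with compound for 72 h at 37 C, 5% CO2. Parasite DNA detected by SYBR Green after saponin/triton lysis overnight; normalized to 0.29 uM artemisinin and DMSO.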

[11] = target: Atrial natriuretic peptide receptor 2 (Homo sapiens) (UniProt P20594); experiment: Natriuretic polypeptide receptor (hNpr2) antagonism - Pilot subtype selectivity assay (AID 1347050; calls by dose curve)
Outline: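 HEK293 cells expressing hNpr2 and a GloSensor cGMP luciferase sensor, 1500/well, preloaded 2 h with 2% GloSensor reagent, compound 30 min, then 1 nM hNppC for 20 min. Antagonism from luminescence after versus baseline pre-read; LOPAC in 1:5 titrations.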

Atrial natriuretic peptide receptor 1 (Homo sapiens), sequence (P16066 whole entry, looked up): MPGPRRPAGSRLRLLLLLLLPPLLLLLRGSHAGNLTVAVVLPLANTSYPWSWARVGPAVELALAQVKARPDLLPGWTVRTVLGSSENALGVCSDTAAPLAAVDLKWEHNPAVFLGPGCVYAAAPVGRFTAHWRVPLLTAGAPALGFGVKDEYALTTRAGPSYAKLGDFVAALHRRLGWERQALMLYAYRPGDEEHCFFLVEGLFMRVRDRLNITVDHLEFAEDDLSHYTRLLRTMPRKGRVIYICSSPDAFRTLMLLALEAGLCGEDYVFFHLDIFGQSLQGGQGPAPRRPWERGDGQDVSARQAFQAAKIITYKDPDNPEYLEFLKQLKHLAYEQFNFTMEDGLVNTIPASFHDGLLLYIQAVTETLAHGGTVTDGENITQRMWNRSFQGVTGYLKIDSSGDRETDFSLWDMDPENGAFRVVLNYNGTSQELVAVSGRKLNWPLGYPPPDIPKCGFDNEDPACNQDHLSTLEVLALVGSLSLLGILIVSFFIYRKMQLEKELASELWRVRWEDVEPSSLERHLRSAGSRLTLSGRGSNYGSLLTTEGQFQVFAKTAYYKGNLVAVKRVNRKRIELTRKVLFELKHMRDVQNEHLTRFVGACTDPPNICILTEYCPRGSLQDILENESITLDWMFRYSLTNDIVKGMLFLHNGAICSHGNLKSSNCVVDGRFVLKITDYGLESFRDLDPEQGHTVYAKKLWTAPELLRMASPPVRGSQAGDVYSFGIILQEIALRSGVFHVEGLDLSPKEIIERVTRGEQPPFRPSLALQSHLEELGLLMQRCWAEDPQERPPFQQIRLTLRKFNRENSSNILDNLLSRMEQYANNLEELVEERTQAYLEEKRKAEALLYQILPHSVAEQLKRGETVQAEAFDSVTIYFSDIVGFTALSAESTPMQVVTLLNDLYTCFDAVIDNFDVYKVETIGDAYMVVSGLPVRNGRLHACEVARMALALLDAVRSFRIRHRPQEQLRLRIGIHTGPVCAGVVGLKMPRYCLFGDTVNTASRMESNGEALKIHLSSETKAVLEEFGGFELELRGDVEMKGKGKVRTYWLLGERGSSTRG
Atrial natriuretic peptide receptor 2 (Homo sapiens), sequence (P20594 whole entry, looked up): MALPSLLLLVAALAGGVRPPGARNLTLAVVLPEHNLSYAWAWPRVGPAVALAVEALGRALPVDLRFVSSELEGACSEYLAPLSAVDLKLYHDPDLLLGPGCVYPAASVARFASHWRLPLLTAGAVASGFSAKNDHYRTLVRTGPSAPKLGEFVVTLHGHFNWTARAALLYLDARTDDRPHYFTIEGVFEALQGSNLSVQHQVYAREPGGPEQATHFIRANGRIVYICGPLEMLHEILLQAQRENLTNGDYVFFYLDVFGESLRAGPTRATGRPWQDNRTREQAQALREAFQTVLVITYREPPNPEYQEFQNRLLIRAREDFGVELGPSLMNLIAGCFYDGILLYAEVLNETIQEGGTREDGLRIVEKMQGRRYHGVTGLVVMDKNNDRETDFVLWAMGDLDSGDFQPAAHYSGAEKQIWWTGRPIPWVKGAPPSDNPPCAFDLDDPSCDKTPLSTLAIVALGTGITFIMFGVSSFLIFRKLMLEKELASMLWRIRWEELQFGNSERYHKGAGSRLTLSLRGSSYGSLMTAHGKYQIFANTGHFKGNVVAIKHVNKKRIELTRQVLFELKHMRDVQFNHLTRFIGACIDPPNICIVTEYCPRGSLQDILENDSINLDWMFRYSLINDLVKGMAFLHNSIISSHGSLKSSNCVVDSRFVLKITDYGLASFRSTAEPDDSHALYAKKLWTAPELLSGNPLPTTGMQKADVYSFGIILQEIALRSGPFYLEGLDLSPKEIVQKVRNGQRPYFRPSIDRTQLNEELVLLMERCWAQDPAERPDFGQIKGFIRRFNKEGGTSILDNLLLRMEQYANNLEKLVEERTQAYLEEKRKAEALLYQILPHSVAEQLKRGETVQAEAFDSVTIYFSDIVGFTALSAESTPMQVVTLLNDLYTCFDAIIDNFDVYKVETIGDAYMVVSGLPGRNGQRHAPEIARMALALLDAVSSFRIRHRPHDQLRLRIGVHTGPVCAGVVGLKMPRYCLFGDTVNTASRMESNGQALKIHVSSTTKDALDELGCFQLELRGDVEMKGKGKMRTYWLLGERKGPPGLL

Compound: CC(C(=O)O)c1ccc(CC2CCCC2=O)cc1 (centres undefined)
- outcome [1]: inactive
- Potency [2]: inactive
- Potency [3]: inactive
- Potency [4]: inactive
- Potency [5]: inactive
- Potency [6]: inactive
- outcome [7]: inactive

Compound: CNCCC(Oc1ccccc1OC)c1ccccc1 (centres undefined)
- remaining parasite growth % (stronger effect = lower value) [8]: 104%
- activity, percent of control [9]: 48%
- remaining proliferation (% of control), lower = more inhibition [10]: 91.8%
- outcome [1]: inactive
- Potency [2]: inactive
- Potency [3]: inactive
- Potency [4]: inactive
- Potency [5]: inactive
- Potency [6]: inactive
- Potency [11]: inactive
- outcome [7]: inactive

Compound: CCCCOCCOCCOCc1cc2c(cc1CCC)OCO2
- outcome [1]: inactive
- Potency [2]: inactive
- Potency [3]: inactive
- Potency [4]: inactive
- outcome [7]: inactive

Compound: CC(=O)Oc1cc(C(C)C)c(OCCN(C)C)cc1C
- outcome [1]: inactive
- Potency [3]: inactive
- Potency [4]: inactive
- Potency [6]: inactive
- outcome [7]: inactive

Compound: Cc1nc2c([nH]1)c(=O)n(C)c(=O)n2Cc1ccco1
- outcome [1]: inactive
- Potency [2]: inactive
- Potency [3]: inactive
- Potency [4]: inactive
- Potency [5]: inactive
- Potency [6]: inactive
- Potency [11]: inactive
- outcome [7]: inactive

Compound: CN(C)CC/C=C1\c2ccccc2COc2ccccc21
- remaining parasite growth % (stronger effect = lower value) [8]: 96.2% [at 9.63 µM]
- activity, percent of control [9]: 49.5% [at 9.63 µM]
- outcome [1]: inactive
- Potency [2]: inactive
- Potency [3]: inactive
- Potency [5]: inactive
- Potency [6]: inactive
- outcome [7]: inactive

Compound: C[C@]12C=CC(=O)C=C1CC[C@H]1[C@@H]3C[C@@H](O)[C@](O)(C(=O)CO)[C@@]3(C)C[C@H](O)[C@@]12F
- outcome [1]: inactive
- Potency [3]: inactive
- Potency [4]: inactive
- Potency [6]: inactive
- outcome [7]: inactive

Compound: NC(=O)c1ncn([C@@H]2O[C@H](CO)[C@@H](O)[C@H]2O)c1O
- outcome [1]: inactive
- Potency [2]: inactive
- Potency [3]: inactive
- Potency [4]: inactive
- Potency [5]: inactive
- Potency [6]: inactive
- Potency [11]: inactive
- outcome [7]: inactive

Compound: CN(C)C/C=C(/c1ccc(Br)cc1)c1cccnc1
- outcome [1]: inactive
- Potency [2]: inactive
- Potency [3]: inactive
- Potency [5]: inactive
- Potency [6]: inactive
- Potency [11]: inactive
- outcome [7]: inactive

Compound: Cc1ccc(/C(=C\CN2CCCC2)c2ccccn2)cc1
- outcome [1]: inactive
- Potency [2]: inactive
- Potency [3]: inactive
- Potency [5]: inactive
- Potency [6]: inactive
- Potency [11]: inactive
- outcome [7]: inactive

Compound: CC(C)[N+](C)(CCOC(=O)C1c2ccccc2Oc2ccccc21)C(C)C
- outcome [1]: inactive
- Potency [2]: inactive
- Potency [3]: inactive
- Potency [4]: inactive
- Potency [5]: inactive
- Potency [6]: inactive
- Potency [11]: inactive
- outcome [7]: inactive
